Compound activity from PubChem.
SENP8 block-1: inhibitors of human SENP8 protease; Q96LD8; recombinant SENP8, Nedd8 substrate fluorescence; inhibition, % at 20 µM; hit rate 0.64% among 360,000; AID 602440; in the data active = inhibition mostly above about 40%, no sharp cut-off; inactive = mostly below about 27%
Target sequence (Q96LD8 whole entry, looked up): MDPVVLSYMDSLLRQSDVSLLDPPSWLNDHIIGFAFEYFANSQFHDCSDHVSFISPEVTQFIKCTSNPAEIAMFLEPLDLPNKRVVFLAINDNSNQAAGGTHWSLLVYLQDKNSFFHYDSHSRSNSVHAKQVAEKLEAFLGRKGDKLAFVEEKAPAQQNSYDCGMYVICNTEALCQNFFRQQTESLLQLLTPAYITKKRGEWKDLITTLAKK
TRAIL sens C8: caspase-8 TRAIL sensitization; NB7+C8 cells + TRAIL, ATPlite viability luminescence; inhibition (viability loss, TRAIL sensitization), % at 10 µM; hit rate 1% among 360,000;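 active = compounds causing at least 50% loss of cell viability in the single-dose screen, relative to plate controls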
SENP8 block-2: blocks the human protease SENP8; inhibition, % at 10 µM; hit rate 1.2% among 330,000; Q96LD8; purified SENP8, Z-RLRGG-aminoluciferin cleavage, luminescence; AID 2540; in the data active = inhibition above about 50%
PPC-1+TRAIL kill: PPC-1 cancer cell killing with TRAIL present; PPC-1 cells + TRAIL, ATPLite viability luminescence; cell killing (% activity), % at 4 µM or 5 µM; hit rate 0.41% among 220,000; AID 1443;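 active = cell killing above 50% in the first pass at 4 µM, then a duplicate retest at 5 µM averaging 50% or more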
SENP6 inh: blocks the human protease SENP6; Q9GZR1; Recombinant SENP6 catalytic domain, aminoluciferin luminescence; inhibition, % at 10 µM; hit rate 1.8% among 330,000; AID 2599;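 active = inhibition above about 50% at the single tested dose, limit read from the data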
SENP7 inh: blocks the human protease SENP7; Q9BQF6; recombinant SENP7, Z-RLRGG-aminoluciferin luminescence, 40 min; inhibition, % at 5 µM; AID 434973; hit rate 1.5% among 330,000;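 active = inhibition above about 50% at the single test dose, limit read from the data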
SENP8 conf: confirmation of human SENP8 protease inhibitors; Recombinant SENP8, Z-RLRGG-aminoluciferin luminescence, 60 min; hit rate 40% among 6,200; AID 488912; shares compounds with SENP7 inh; inhibition, % at 12.5 µM;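 active = mean inhibition across replicates above about 50%, limit read from the data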
SENP6 confirm: human SENP6 inhibition, confirmed; shares compounds with SENP7 inh; recombinant SENP6, Z-RLRGG-aminoluciferin luminescence; inhibition, % at 12.5 µM; hit rate 58% among 6,200
SENP7 confirm: confirmation of human SENP7 protease inhibitors; shares compounds with SENP7 inh; recombinant SENP7, Z-RLRGG-aminoluciferin luminescence, 40 min; inhibition, % at 12.5 µM; hit rate 69% among 6,200
Casp3 select: selectivity test for SENP inhibitors: human caspase-3 inhibition. shares compounds with SENP7 inh. purified caspase-3, Z-DEVD-aminoluciferin luminescence, 60 min. inhibition, % at 12.5 µM. hit rate 60% among 6,200;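 active = mean inhibition above about 50%, limit read from the data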
Target sequence (P42574 28-227 limits assumed): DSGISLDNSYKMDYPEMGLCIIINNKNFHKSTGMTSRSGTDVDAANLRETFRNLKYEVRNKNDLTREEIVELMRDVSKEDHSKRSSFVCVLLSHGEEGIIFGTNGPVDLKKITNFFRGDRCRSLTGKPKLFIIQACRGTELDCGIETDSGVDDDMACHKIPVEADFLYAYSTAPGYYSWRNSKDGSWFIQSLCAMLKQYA
Luc interf: counter-screen for SENP inhibitors: luminescence interference; inhibition, % at 12.5 µM; hit rate 39% among 6,200; shares compounds with SENP7 inh; Pre-incubated SENP8/Z-RLRGG-aminoluciferin, luciferase luminescence interference;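 active = mean inhibition above about 50% when retested at one dose, limit read from the data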
Hits are given with their value; n = inactive; x = no result given. An excerpt weighted towards active compounds, which were near 3% of everything screened.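 The calls were made as follows, unless noted: active = mean inhibition above about 50% in the one-dose retest (limit read from the data); inactive = the rest.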

SMILES	SENP8 block-1	TRAIL sens C8	SENP8 block-2	PPC-1+TRAIL kill	SENP6 inh	SENP7 inh	SENP8 conf	SENP6 confirm	SENP7 confirm	Casp3 select	Luc interf
CN(C)c1ccc(CNC(=O)CC[C@H]2O[C@@H](n3cnc4c(NC(=O)c5ccccc5)ncnc43)[C@H](O)[C@@H]2O)cc1	n	n	x	x	x	x	x	x	x	x	x
COc1ccc(CNC(=O)CS(=O)CC(=O)O)cc1OC (configuration not stated)	n	n	n	n	n	n	x	x	x	x	x
CN(N=Nc1ccc([N+](=O)[O-])cc1)c1ccccc1	n	n	n	n	59.8	59.6	n	n	n	n	n
Cc1ccc(S(=O)(=O)N2CC3(O)CN(C(=O)OC(C)C)N(C(=O)OC(C)C)CC3(OC(=O)NCc3ccccc3)C2)cc1 (configuration not stated)	n	n	x	x	x	x	x	x	x	x	x
O=C(O)c1ccc(SCc2ccccc2)nc1	n	n	55.8	x	76.2	n	n	72.2	91.7	90.8	79.6
COc1cccc(/C=N/NC(=O)c2ccc(-n3cnnn3)cc2)c1	n	n	n	x	n	n	x	x	x	x	x
CC1CC(C)CN(C(=O)COC(=O)c2ccc(Cl)nc2)C1 (configuration not stated)	n	n	n	x	n	n	x	x	x	x	x
COc1cccc(CN2CCN(C(=O)c3oc4c(F)cccc4c3C)CC2=O)c1	n	n	n	x	86.5	n	n	n	n	n	n
CCc1cc(=O)oc2c3c(cc(OCC(=O)NCc4ccco4)c12)OC(C)(C)CC3	n	n	n	x	n	n	x	x	x	x	x
CCOC(=O)c1ccc(NC(=O)c2nc[nH]c2C(=O)NCCCCNC(=O)c2[nH]cnc2C(=O)Nc2ccc(C(=O)OCC)cc2)cc1	n	n	n	x	n	n	x	x	x	x	x
CCC(=O)NC(=S)Nc1ccc(-c2nc3ccc(C)cc3s2)cc1	n	n	n	n	n	n	x	x	x	x	x
Nc1ccc(C(=O)Nc2nc3ccccc3s2)cc1	n	50	91	59	91	94	95	95	101	86	91
O=S1(=O)N[C@H](Cc2ccccc2)COc2cc(N3CCC[C@@H]3CO)ccc21	n	n	x	x	x	x	x	x	x	x	x
CCC(=O)Nc1cccc(-c2ccc(N3CCCCC3)nn2)c1	n	83.2	n	x	58.4	52.2	52.1	n	79.1	77.0	61.4
NC(=O)CSc1cn(Cc2ccccc2)c2ccccc12	n	n	n	n	n	n	x	x	x	x	x
Cc1occc1C(=O)N/N=C/c1ccc(Br)s1	n	n	81	n	88	88	n	78	95	89	53
O=C1/C(=C/c2ccc([N+](=O)[O-])cc2)CCc2ccccc21	x	x	90	n	95	98	n	81	n	n	n
O=C(O)C(SC(C(=O)O)c1ccccc1)c1ccccc1 (configuration not stated)	n	n	x	x	x	x	x	x	x	x	x
Cc1ccc(NC(=O)c2cnn(-c3ccccc3)c2C)cc1C	n	n	77	x	85	90	n	86	97	80	n
Nc1ccc(-c2nc3cc(N)ccc3o2)cc1	n	n	n	x	52	n	n	n	77	67	52
CC(=O)N[C@@H](Cc1c[nH]c2ccccc12)C(=O)OCC(=O)Nc1ccc2c(c1)OCO2	n	n	x	x	x	x	x	x	x	x	x
O=C1NC(=Nc2ccccc2Cl)S/C1=C\c1cccc([N+](=O)[O-])c1O	48	n	86	x	93	n	90	92	79	52	81
Cc1cc(C)c2nc(Nc3nc(-c4ccccc4)cc(=O)[nH]3)nc(C)c2c1	n	n	n	n	n	n	x	x	x	x	x
Cc1cccc2[nH]c(-c3ccc(NC(=O)c4ccco4)cc3)nc12	n	n	77	n	91	90	n	80	96	75	78
COc1ccccc1N1CCN(/N=C/c2ccc([N+](=O)[O-])cc2)CC1	n	n	54	x	68	64	n	n	91	n	n
CCC(=O)c1ccc(OCC(=O)OCC(=O)NCCC2=CCCCC2)cc1	n	n	n	x	n	n	x	x	x	x	x
CN1C(=O)C(C)(C)N(C(=O)c2cccc([N+](=O)[O-])c2)c2ccccc21	n	n	n	x	n	n	x	x	x	x	x
